In the supplement of paper PMC6555819:

Experiments:
Assay in all cases: PBM binding z-score (relative to random genomic background probes); higher = stronger binding; sequences stand for … in GC…GCGATTGACAGCGTAGAATGAAGG
[1] = test system: RARb homodimer (NR concentration 270 nM)
Summary of the method: (§1)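 Each nuclear receptor dimer, without ligand, was incubated for 1 h on custom Agilent 4×180K protein-binding microarrays. Binding was detected with antibodies against each partner (one per run), and scanned fluorescence was regression-normalized. The binding z-scores are referenced to random human genomic background probes.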

[2] = test system: RARg:RXRa (NR concentration 270 nM, RXRa partner concentration 90 nM)
Summary of the method: as §1

[3] = test system: RARg homodimer (NR concentration 270 nM)
Summary of the method: as §1

[4] = test system: RXRa DBDmut IVT, anti-RXR (DBD mutation: RXRa K156A/R161A, NR concentration 90 nM)
Summary of the method: as §1

[5] = test system: RXRa homodimer (NR concentration 180 nM)
Summary of the method: as §1

[6] = test system: THRa:RXRa (NR concentration 90 nM, RXRa partner concentration 90 nM)
Summary of the method: as §1

[7] = test system: THRa homodimer (NR concentration 90 nM)
Summary of the method: as §1

[8] = test system: VDR:RXRa (NR concentration 270 nM, RXRa partner concentration 90 nM)
Summary of the method: as §1

[9] = test system: VDR homodimer (NR concentration 270 nM)
Summary of the method: as §1

## ATCTCTAGGTAAGACTCAGTTCGGTGAAGAACGC
[1]
  PBM binding z-score: 0.505
[2]
  PBM binding z-score: 0.0648
[3]
  PBM binding z-score: 0.192
[4]
  PBM binding z-score: 0.349
[5]
  PBM binding z-score: -0.00788
[6]
  PBM binding z-score: 0.483
[7]
  PBM binding z-score: 0.697
[8]
  PBM binding z-score: 0.216
[9]
  PBM binding z-score: 0.648

## TCATATACGTAAAAGGTGAAAGTCGGTGTGGTAA
[1]
  PBM binding z-score: 1.94
[2]
  PBM binding z-score: 1.27
[3]
  PBM binding z-score: 0.986
[4]
  PBM binding z-score: 1.98
[5]
  PBM binding z-score: 2.01
[6]
  PBM binding z-score: 1.36
[7]
  PBM binding z-score: 0.293
[8]
  PBM binding z-score: 1.43
[9]
  PBM binding z-score: 0.435

## TAGCGTAGGTCATGCGGGCCAGTATAGTGTCGGC
[1]
  PBM binding z-score: 2.91
[2]
  PBM binding z-score: 4.14
[3]
  PBM binding z-score: 4.63
[4]
  PBM binding z-score: 0.594
[5]
  PBM binding z-score: 3.78
[6]
  PBM binding z-score: 2.27
[7]
  PBM binding z-score: -0.424
[8]
  PBM binding z-score: 3.33
[9]
  PBM binding z-score: 0.141

## CGTCCAAGGTCATAGGTCAGTGAAGAGATGACGG
[1]
  PBM binding z-score: 4.84
[2]
  PBM binding z-score: 6.97
[3]
  PBM binding z-score: 6.86
[4]
  PBM binding z-score: 3.61
[5]
  PBM binding z-score: 8.18
[6]
  PBM binding z-score: 4.31
[7]
  PBM binding z-score: 2.65
[8]
  PBM binding z-score: 5.32
[9]
  PBM binding z-score: 3.51

## AATACAGGGTCACTAAGCCAGAGTAGGTACGAAT
[1]
  PBM binding z-score: 3.03
[2]
  PBM binding z-score: 5.07
[3]
  PBM binding z-score: 4.83
[4]
  PBM binding z-score: 2.77
[5]
  PBM binding z-score: 5.39
[6]
  PBM binding z-score: 3.33
[7]
  PBM binding z-score: 1.13
[8]
  PBM binding z-score: 4.02
[9]
  PBM binding z-score: 2.35

## TGAATCAGGTTAAAGATCAGGGAACGTGGCGTCG
[1]
  PBM binding z-score: -7.29e-05
[2]
  PBM binding z-score: 0.805
[3]
  PBM binding z-score: 0.611
[4]
  PBM binding z-score: -0.0911
[5]
  PBM binding z-score: 1.71
[6]
  PBM binding z-score: 1.04
[7]
  PBM binding z-score: -0.365
[8]
  PBM binding z-score: 0.238
[9]
  PBM binding z-score: -0.0211

## GCTGCTAGGTCAACTGGTGGTCAGCTAAAGCTCG
[1]
  PBM binding z-score: 3.61
[2]
  PBM binding z-score: 5.52
[3]
  PBM binding z-score: 5.36
[4]
  PBM binding z-score: 1.53
[5]
  PBM binding z-score: 2.88
[6]
  PBM binding z-score: 3.02
[7]
  PBM binding z-score: 0.794
[8]
  PBM binding z-score: 1.64
[9]
  PBM binding z-score: 0.0223

## ATATGTAGGTTACATACGGGTCATTCAGGCTATG
[1]
  PBM binding z-score: 2.71
[2]
  PBM binding z-score: 4.44
[3]
  PBM binding z-score: 2.41
[4]
  PBM binding z-score: 0.906
[5]
  PBM binding z-score: 3.48
[6]
  PBM binding z-score: 2.73
[7]
  PBM binding z-score: 0.593
[8]
  PBM binding z-score: 4.14
[9]
  PBM binding z-score: 2.29

## GCTTGTAGATCAAGGTTAACAAAGACTAAGCTAA
[1]
  PBM binding z-score: 0.609
[2]
  PBM binding z-score: 0.795
[3]
  PBM binding z-score: 0.37
[4]
  PBM binding z-score: 0.051
[5]
  PBM binding z-score: 1.05
[6]
  PBM binding z-score: 1.49
[7]
  PBM binding z-score: -0.000318
[8]
  PBM binding z-score: 0.333
[9]
  PBM binding z-score: -0.118

## ACTCGGAGGACAAAGGTCAGTGCTACGCCAGTGA
[1]
  PBM binding z-score: 4.71
[2]
  PBM binding z-score: 5.37
[3]
  PBM binding z-score: 4.99
[4]
  PBM binding z-score: 1.36
[5]
  PBM binding z-score: 4.26
[6]
  PBM binding z-score: 3.38
[7]
  PBM binding z-score: 0.657
[8]
  PBM binding z-score: 2.82
[9]
  PBM binding z-score: 1.11

## TGTCAAATTTCAAAGGTAACGTAAGTATCCACAC
[1]
  PBM binding z-score: 0.519
[2]
  PBM binding z-score: 0.768
[3]
  PBM binding z-score: 0.628
[4]
  PBM binding z-score: -0.231
[5]
  PBM binding z-score: 0.652
[6]
  PBM binding z-score: 1.27
[7]
  PBM binding z-score: -0.123
[8]
  PBM binding z-score: 0.605
[9]
  PBM binding z-score: -0.127

## ATCTCTAGGTAGAAGTTCAGTGAATCCCGAGGAT
[1]
  PBM binding z-score: 1.2
[2]
  PBM binding z-score: 0.74
[3]
  PBM binding z-score: 0.979
[4]
  PBM binding z-score: 0.251
[5]
  PBM binding z-score: 0.602
[6]
  PBM binding z-score: 0.355
[7]
  PBM binding z-score: -0.305
[8]
  PBM binding z-score: 0.473
[9]
  PBM binding z-score: 1.28

## CAAACTAGGTCAGGAGGTCAAAGTCCGCTTCCCG
[1]
  PBM binding z-score: 5.3
[2]
  PBM binding z-score: 6.99
[3]
  PBM binding z-score: 5.98
[4]
  PBM binding z-score: 2.11
[5]
  PBM binding z-score: 5.81
[6]
  PBM binding z-score: 3.97
[7]
  PBM binding z-score: 2.52
[8]
  PBM binding z-score: 5.18
[9]
  PBM binding z-score: 3.61

## GATACAGGGTCAAGCCCAGAGTACGCGTATTGAT
[1]
  PBM binding z-score: 3.52
[2]
  PBM binding z-score: 5.73
[3]
  PBM binding z-score: 5.47
[4]
  PBM binding z-score: 2.9
[5]
  PBM binding z-score: 6.59
[6]
  PBM binding z-score: 3.45
[7]
  PBM binding z-score: 0.87
[8]
  PBM binding z-score: 4.5
[9]
  PBM binding z-score: 2.39

## AGAATGAGGTTAAGATCAGGGATACAGAATACAT
[1]
  PBM binding z-score: 1.26
[2]
  PBM binding z-score: 2.17
[3]
  PBM binding z-score: 1.83
[4]
  PBM binding z-score: 1.17
[5]
  PBM binding z-score: 2.45
[6]
  PBM binding z-score: 2.78
[7]
  PBM binding z-score: 1.25
[8]
  PBM binding z-score: 1.47
[9]
  PBM binding z-score: 0.506

## ACTAGCGGGCCAAGGGTCACTCAAGATTAGTCCG
[1]
  PBM binding z-score: 3.7
[2]
  PBM binding z-score: 3.9
[3]
  PBM binding z-score: 3.71
[4]
  PBM binding z-score: 0.364
[5]
  PBM binding z-score: 4
[6]
  PBM binding z-score: 2.62
[7]
  PBM binding z-score: -0.0687
[8]
  PBM binding z-score: 2.66
[9]
  PBM binding z-score: 1.07

## GCTGCCAGGTCAGGTTGGTCAGCTAACGGGTACG
[1]
  PBM binding z-score: 2.65
[2]
  PBM binding z-score: 2.55
[3]
  PBM binding z-score: 3.29
[4]
  PBM binding z-score: 0.47
[5]
  PBM binding z-score: 1.5
[6]
  PBM binding z-score: 2.51
[7]
  PBM binding z-score: 1.16
[8]
  PBM binding z-score: 1.03
[9]
  PBM binding z-score: 0.33

## ACTAGTTGGTCAGCTGCGGTCACACACAATTCGG
[1]
  PBM binding z-score: 2.82
[2]
  PBM binding z-score: 1.23
[3]
  PBM binding z-score: 1.87
[4]
  PBM binding z-score: 0.356
[5]
  PBM binding z-score: 0.636
[6]
  PBM binding z-score: 2.65
[7]
  PBM binding z-score: 0.969
[8]
  PBM binding z-score: 0.586
[9]
  PBM binding z-score: 0.532

## ATATGTAGGTTACATCCGGGTAATTCAGGCTATG
[1]
  PBM binding z-score: 0.673
[2]
  PBM binding z-score: 1.08
[3]
  PBM binding z-score: 1.06
[4]
  PBM binding z-score: 0.788
[5]
  PBM binding z-score: 0.887
[6]
  PBM binding z-score: 2.3
[7]
  PBM binding z-score: 0.727
[8]
  PBM binding z-score: 0.536
[9]
  PBM binding z-score: 0.278

## CCAGACAAGTGAAAGGTAACTCAGTCTGGTACGC
[1]
  PBM binding z-score: 0.344
[2]
  PBM binding z-score: 0.201
[3]
  PBM binding z-score: 0.303
[4]
  PBM binding z-score: 0.272
[5]
  PBM binding z-score: 0.604
[6]
  PBM binding z-score: 0.291
[7]
  PBM binding z-score: -0.287
[8]
  PBM binding z-score: 0.274
[9]
  PBM binding z-score: 0.0715

## GATACAGGGTCAGCTAGACGCCAGAGTATGGAAA
[1]
  PBM binding z-score: 2.32
[2]
  PBM binding z-score: 4.41
[3]
  PBM binding z-score: 4.12
[4]
  PBM binding z-score: 0.957
[5]
  PBM binding z-score: 4.21
[6]
  PBM binding z-score: 2.43
[7]
  PBM binding z-score: 0.221
[8]
  PBM binding z-score: 2.29
[9]
  PBM binding z-score: 0.722

## AGAATGAGGTTTAGATCAGGGAAACAGAATACAT
[1]
  PBM binding z-score: -0.22
[2]
  PBM binding z-score: -0.0854
[3]
  PBM binding z-score: 0.196
[4]
  PBM binding z-score: -0.146
[5]
  PBM binding z-score: -0.129
[6]
  PBM binding z-score: 0.678
[7]
  PBM binding z-score: -0.242
[8]
  PBM binding z-score: -0.225
[9]
  PBM binding z-score: 0.0888

## GCAGACGGGTGAAACGCAGGTAACTCAGGGTGGC
[1]
  PBM binding z-score: -0.28
[2]
  PBM binding z-score: 0.482
[3]
  PBM binding z-score: -0.283
[4]
  PBM binding z-score: -1.07
[5]
  PBM binding z-score: 0.49
[6]
  PBM binding z-score: 1.3
[7]
  PBM binding z-score: -0.706
[8]
  PBM binding z-score: -0.555
[9]
  PBM binding z-score: -0.68

## TCTCGGAGGACACGAAGGTGAGAGCTTTCCAGAG
[1]
  PBM binding z-score: 1.24
[2]
  PBM binding z-score: 0.731
[3]
  PBM binding z-score: 1.55
[4]
  PBM binding z-score: 0.225
[5]
  PBM binding z-score: 0.152
[6]
  PBM binding z-score: 1.48
[7]
  PBM binding z-score: 0.357
[8]
  PBM binding z-score: -0.377
[9]
  PBM binding z-score: -0.501

## CGAACTAGGTCATTGACAGGACAGTAAATAGTAA
[1]
  PBM binding z-score: 2.73
[2]
  PBM binding z-score: 4.76
[3]
  PBM binding z-score: 4.54
[4]
  PBM binding z-score: 2.6
[5]
  PBM binding z-score: 2.84
[6]
  PBM binding z-score: 2.74
[7]
  PBM binding z-score: 0.723
[8]
  PBM binding z-score: 2.34
[9]
  PBM binding z-score: 1.03

## CTCGATAGGTCGTGCTCAGGTGAGTATACCAAAC
[1]
  PBM binding z-score: 1.07
[2]
  PBM binding z-score: 2.26
[3]
  PBM binding z-score: 1.2
[4]
  PBM binding z-score: 0.506
[5]
  PBM binding z-score: 1.29
[6]
  PBM binding z-score: 2.86
[7]
  PBM binding z-score: 0.582
[8]
  PBM binding z-score: 0.637
[9]
  PBM binding z-score: 0.0382
